Hits are enriched below; roughly 13% of the tested compounds scored in any of these assays.
HCV inhibitor – HCV inhibition; Huh7.5.1 HCVcc-Cre infection, luciferase reporter, 44 h; Potency, µM (doses to about 41.8 µM), for the others: at the highest dose activity change, negative = inhibition, actives largely listed as inhibitors; 340,000 tested, 3.4% active; also: potency is read from the fitted curve at half-maximal effect
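Seed cells (1,000/well) for 4 h; treat with compound and infect with HCVcc-Cre, moi about 0.5. Incubate 44 h, then detect luciferase activity.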
HCMV antiviral – inhibitors of human cytomegalovirus | HFF cells, HCMV-luciferase reporter, 72 h; hits give low values | activity change, negative = inhibition, % at 57.5 µM | 410,000 tested, 4.5% active | AID 1259415; in the data active = activity change below about -60%; inconclusive = no clear call, values can overlap the other calls; inactive = above about -39%
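Cell-based, HFFs, 1000 cells/well, 16 h 37C; cpds in DMSO + HCMV-luc, MOI 1 PFU/cell; 72 h 37C; OneGlo luminescence after 5 min RT; norm. to buffer vs Salinomycin 10uM.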
Pf growth 48h – inhibits P. falciparum growth in the first generation, 48 h | P. falciparum luciferase growth in erythrocytes, 48 h | Potency, µM (series often up to 28.7 µM), without a hit: at the highest dose activity change, negative = inhibition, hits mostly inhibitors | 310,000 tested, 5.9% active | AID 504832; also: potency is read from the fitted curve at half-maximal effect
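Read-out is firefly luciferase luminescence from an integrated reporter in P. falciparum, so falling signal marks reduced parasite growth. Infected erythrocytes were at 2% hematocrit and 0.1% parasitemia (final) in Albumax-supplemented RPMI 1640.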
Pf growth 96h – P. falciparum growth inhibition at 96 hour, primary screen for plastid delayed-death inhibitors; P. falciparum luciferase reporter growth, 96 h; Potency, µM (titrated, usually from 28.7 µM), for the others: top-dose activity change, negative = inhibition, hits mostly inhibitors; 320,000 tested, 6.9% active; also: potency is read from the fitted curve at half-maximal effect
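Delayed-death screen, second-generation endpoint: infected erythrocytes, 2% hematocrit, 0.05% parasitemia final; 96 hours at 37 C, 5% CO2; luciferase detection reagent; luminescence decrease equals reduced growth.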
Numbers without * were called inactive; ? = inconclusive; · = no result shown. Unless noted, calls follow the shape of the dose curve; as a rule, active = well fitted inhibition curve with a large enough effect; inconclusive = small, poorly fitted or top-dose-only effect, or another doubt; inactive = no such curve, though single readings can be large or run the other way. % is scaled to controls: 0 for no effect and ±100 for the full control effect.

SMILES	HCV inhibitor	HCMV antiviral	Pf growth 48h	Pf growth 96h
CCOC(=O)/C(C#N)=C/c1c(N2CCN(Cc3ccc4c(c3)OCO4)CC2)nc2c(C)cccn2c1=O	?	-4	3.7µM*	?
CN(C)CCN(C(=O)c1cccc2ccccc12)c1nc2cc3c(cc2s1)OCO3	10µM*	-112*	9.3µM*	?
Clc1ccccc1/C=C/c1nc(-c2ccccn2)no1	-27%	?	2.1µM*	67%
COc1ccc(-c2cn(CCc3c[nH]c4ccccc34)nn2)cc1	?	?	12%	9.3µM*
C=C1c2c(Cl)ccc(O)c2C(O)=C2C(=O)[C@@]3(O)C(O)=C(C(N)=O)C(=O)[C@@H](N(C)C)[C@@H]3[C@@H](O)[C@H]12	·	·	4.1µM*	0.72µM*
Cc1cc(C)cc(-n2c(SCC(=O)Nc3nnc(C)s3)nc3c([nH]c4ccccc43)c2=O)c1	·	35	·	·
COc1ccc(C)cc1NC(=O)c1nnn(CC(=O)Nc2c(C)cccc2C)c1N	·	-16	·	·
N=c1c2c(-c3ccccc3)c(-c3ccccc3)n(Cc3ccco3)c2ncn1CCCN1CCOCC1	7.1µM*	-98*	?	18%
CCN1C(=O)c2ccccc2S(=O)(=O)c2ccc(C(=O)NCc3ccccc3OC)cc21	·	-9	·	·
COc1ccc(SCC2CN(C)CCC2c2ccc(F)cc2)cc1 (stereo unspecified)	11µM*	-10	·	·
Cc1ccccc1Cn1c(C)c(CNCc2ccccc2)c(C(=O)O)c1C	·	8	·	·
CCOC(=O)c1sc2ncn(CC(=O)Nc3ccc(OC)c(Cl)c3)c(=O)c2c1C	·	11	·	·
COc1ccc(-c2csc(C(C)(O)c3ccc(OC)cc3)n2)cc1 (stereo unspecified)	·	-24	·	·
COc1ccc2[nH]c(C)c(CCN(Cc3cccs3)C(=S)Nc3cccc(F)c3)c2c1	?	·	0.37µM*	0.74µM*
COc1ccccc1-c1nc2c3ccccc3nc(=S)n2[nH]1	4%	-26	4.7µM*	1.5µM*
COc1cc(-c2ccc(N)c(OC)c2)ccc1N	-29%	2	41%	44%
CC1(CO)COC2(OC1)C(=O)Nc1ccccc12 (stereo unspecified)	7%	-76*	-20%	?
CCS(=O)(=O)N1CC(=O)N(c2ccccc2C)C(C)(C(=O)NC2CCCCC2)C1 (stereo unspecified)	·	0	·	·
O=P(c1ccccc1)(c1ccccc1)C(c1ccccn1)P(=O)(c1ccccc1)c1ccccc1	9%	37	?	9.3µM*
Cc1ccc(C)c(Cn2c(=O)c3c(nc4n3CCN4c3ccc(F)cc3)n(C)c2=O)c1	·	-29	·	·
O=C(Cn1c(=O)n2nc(-c3cccc(F)c3)nc2c2ccccc21)N1CCN(c2ccccc2F)CC1	·	15	·	·
COc1ccc(-c2nn3c(-c4ccccc4C)nnc3c3ccccc23)cc1	·	-28	·	·
C[C@@H]1CN([C@@H](C)CO)C(=O)c2ccccc2-c2ccccc2CO[C@@H]1CN(C)Cc1ccc(Cl)c(Cl)c1	·	-3	·	·
CCC(=O)Nc1nc(C)c(C(=O)NC2CCCCC2)s1	-1%	20	3.7µM*	?
Cc1cccc(N2CCN(CC(=O)N(C3CCCC3)C3CCS(=O)(=O)C3)CC2)c1C (stereo unspecified)	14%	-2	10µM*	?
SMILES	HCV inhibitor	HCMV antiviral	Pf growth 48h	Pf growth 96h
Cc1ccc(C(=O)NCC(C)(C)N2CCOCC2)s1	21%	54	·	-2%
Cc1ccc(N(C)S(=O)(=O)c2nnc(NC(=O)CC(C)C)s2)cc1	·	55	·	·
CCOc1cccc(OCCn2cnc3ccccc3c2=O)c1	0%	32	68%	10µM*
N#Cc1cccc(NC(=O)CCNS(=O)(=O)c2ccc3c(c2)CCN3C(=O)C2CC2)c1	·	-3	·	·
CCOc1ccc(CCNC(=O)CCNC(=O)c2ccccc2Cl)cc1OCC	-23%	16	12µM*	?
COc1ccc(C2c3c(n(C)c4ccccc34)C(=O)N2CC(=O)Nc2ccc(C)cc2Cl)cc1 (stereo unspecified)	·	0	·	·
CCOC(=O)c1ccc(NC(=O)CSc2nc3ccccc3c(=O)n2CCNC(C)=O)cc1	·	4	·	·
Oc1cc(Cc2ccccc2)cnc1CN1CCOCC1	?	26	2.9µM*	?
CC1=C(C(=O)Nc2ccccc2)C(c2ccco2)C(C#N)=C(SCC(=O)OC(C)C)N1 (stereo unspecified)	-4%	·	2.3µM*	7.4µM*
Cc1ccc2cc3cc(C(=O)NCCCN4CCc5ccccc5C4)oc3nc2c1	?	55	8.3µM*	·
O=S(=O)(c1ccc2nc(N3CCN(c4ccc(F)cc4)CC3)ccc2c1)N1CCCCC1	16%	-14	3%	13µM*
O=C(Nc1c(C(=O)Nc2ccc(F)cc2)oc2ccccc12)c1cc2ccccc2o1	·	13	·	·
COc1cccc(NC(=S)N(CCc2nc3cc(C)c(C)cc3[nH]2)Cc2cccnc2)c1	-12%	16	?	12µM*
CCCCN1CC(COCc2ccccc2)Oc2cccc(Oc3ccc(F)cc3)c2S1(=O)=O (stereo unspecified)	-16%	-10	·	·
O=C(COc1ccc2c3c(c(=O)oc2c1)CCCC3)N1CCN(c2ccc(F)cc2)CC1	10µM*	0	4%	-22%
O=C(CCC(=O)Nc1cccc(Cl)c1)N/N=C/c1cc([N+](=O)[O-])ccc1O	-17%	16	?	60%
CC1(C)CC(=O)C(C=Nc2ccc(O)c(N=CC3=C(O)CC(C)(C)CC3=O)c2)=C(O)C1	2%	-20	10µM*	?
Cc1oc2c(c1C(=O)NCc1ccccc1F)C1=NCCN1C=N2	·	-6	·	·
Cn1cccc1CNCCc1ccccc1	·	·	12%	41%
COc1cccc(C(=O)C2CCCN(Cc3ccc(F)cc3)C2)c1 (stereo unspecified)	-2%	13	?	-25%
CC(C)(C)Nc1nc(Cl)nc(NC2CCCCC2)n1	4%	57	-19%	13µM*
Brc1ccc2[nH]cc(/C=N/N3CCCCC3)c2c1	?	-84*	14%	8%
COc1ccccc1C(=O)NC(=O)Nc1nc(-c2ccccc2)cc(C(F)(F)F)n1	-5%	-18	3.7µM*	3.7µM*
COc1ccc(CNC(=O)C2CC(=O)N(C3CCCCC3)C2)cc1 (stereo unspecified)	9%	8	6%	?
COc1ccc2cc(CCNC(=O)c3cc4ccccc4o3)c(=O)[nH]c2c1	?	50	37%	1.5µM*
CC(=O)c1cccc(NS(=O)(=O)c2ccc(C(=O)Nc3ccccc3)cc2)c1	4.5µM*	-76*	16%	34%
COc1ccc(NC(=O)CCCn2c(=O)c3sccc3n(Cc3ccc(C)cc3C)c2=O)cc1	?	-5	-2%	8.3µM*
